# According to publication PMC4336329 (PLoS ONE, 2015):
# Screen size: about 310,000 compounds; about 14,000 (4.5%) showed an effect of 50% or more. The effect is printed as a negative number. Many of the other results were omitted from the sample, so strong results are more common in it than they were.
# Target: human ether-à-go-go-related gene (hERG) potassium channel (human, UniProt Q12809)
# Assay: primary screen, population patch clamp on CHO cells stably expressing hERG; higher = less effect of the substance
# 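Also: peak tail current of the secondary pulse compared with the same well before compound.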
# Sequence of human ether-à-go-go-related gene (hERG) potassium channel (Q12809 whole entry, looked up): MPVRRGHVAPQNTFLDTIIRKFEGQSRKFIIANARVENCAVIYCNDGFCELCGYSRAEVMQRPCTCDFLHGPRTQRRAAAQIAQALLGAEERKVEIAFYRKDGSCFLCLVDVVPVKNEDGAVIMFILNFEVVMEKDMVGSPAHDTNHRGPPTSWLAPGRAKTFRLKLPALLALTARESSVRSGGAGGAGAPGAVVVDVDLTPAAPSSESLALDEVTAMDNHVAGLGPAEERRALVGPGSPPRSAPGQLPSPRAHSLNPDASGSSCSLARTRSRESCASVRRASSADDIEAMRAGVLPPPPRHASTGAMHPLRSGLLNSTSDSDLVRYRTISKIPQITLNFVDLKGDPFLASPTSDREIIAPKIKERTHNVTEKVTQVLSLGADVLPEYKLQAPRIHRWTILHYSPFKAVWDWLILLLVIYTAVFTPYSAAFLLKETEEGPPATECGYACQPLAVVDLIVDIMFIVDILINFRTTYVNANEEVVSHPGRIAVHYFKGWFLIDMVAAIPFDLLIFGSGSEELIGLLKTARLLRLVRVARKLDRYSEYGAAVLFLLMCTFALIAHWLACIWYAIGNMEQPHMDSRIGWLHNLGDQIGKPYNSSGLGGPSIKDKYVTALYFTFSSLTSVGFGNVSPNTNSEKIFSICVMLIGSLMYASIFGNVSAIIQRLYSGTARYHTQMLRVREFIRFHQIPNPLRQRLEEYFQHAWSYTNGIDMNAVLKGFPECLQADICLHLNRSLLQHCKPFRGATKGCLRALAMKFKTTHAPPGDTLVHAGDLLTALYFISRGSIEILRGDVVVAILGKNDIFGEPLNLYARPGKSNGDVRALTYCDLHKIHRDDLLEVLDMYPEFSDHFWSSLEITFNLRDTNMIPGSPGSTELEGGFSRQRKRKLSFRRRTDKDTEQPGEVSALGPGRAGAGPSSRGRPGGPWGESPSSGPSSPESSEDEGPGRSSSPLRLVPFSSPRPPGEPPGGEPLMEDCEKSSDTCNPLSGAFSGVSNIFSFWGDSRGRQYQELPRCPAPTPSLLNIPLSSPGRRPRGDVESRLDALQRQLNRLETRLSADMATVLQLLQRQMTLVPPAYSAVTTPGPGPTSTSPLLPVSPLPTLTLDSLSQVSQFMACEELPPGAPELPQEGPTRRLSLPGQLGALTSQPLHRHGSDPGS
row,SMILES,"hERG current change (%, negative = inhibition) at 10uM [%]"
1,Cc1ccc(C(C)C)c(OCC(O)CN2CCOCC2)c1 (stereo not shown),-2.99
2,Cc1cc2c(cc1S(=O)(=O)Nc1c(C)cccc1C)n(C)c(=O)c(=O)n2C,-0.831
3,CCN(CC(=O)NCCc1ccc(Cl)cc1)Cc1nc2ccccc2c(=O)[nH]1,-53.3
4,COc1ccc(-c2cc(C(=O)NC3CC3)c3ccccc3n2)cc1,-64.5
5,COc1ccc(C)cc1NC(=O)c1ccc(NC(=O)CC2SC(N3CCCC3)=NC2=O)cc1 (stereo not shown),18.2
6,CC1(OC(=O)C2CCCC2)C(=O)C=C2C=C(c3ccsc3)N(C3CCCCC3)C=C2C1=O (stereo not shown),-15.8
7,Cc1ccc(S(=O)(=O)NNC(=O)C2COc3ccccc3O2)cc1C (stereo not shown),15.2
8,Cc1sc2ncnc(OCC(=O)N3CCN(S(=O)(=O)c4ccccc4)CC3)c2c1C,-2.31
9,Cn1c(=O)c(C(=O)CN2CCOCC2)c(N)n(Cc2ccccc2)c1=O,-13.2
10,CCC(=O)OCc1cc2cccc(C)c2[nH]c1=O,-1.03
11,COc1cccc(NC(=O)COC(=O)c2ccccc2C(=O)N2CCN(c3ccccc3)CC2)c1,-11.8
12,Cc1cccc(C)c1NC(=O)CSc1nnc(CCCCCNC(=O)OC(C)(C)C)o1,-17.8
13,CCc1c(C)nc2c(OC)cccc2c1Cl,-2.25
14,COc1ccccc1/C=C/CN1CCOCC1,-3.9
15,COc1ccc(C2=CC3=C(Br)C(=O)C(C)(O)C(=O)C3=CO2)cc1 (stereo not shown),11.9
16,CCOC(=O)N1CCC(N2C(=O)c3ccccc3C2Nc2ccc3c(C)cc(=O)oc3c2)CC1 (stereo not shown),-63.8
17,CC(C)c1cccc(C(C)C)c1NC(=O)COC(=O)[C@H](C)NC(N)=O,16.8
18,COCC(C)OC(=O)c1c(N)n(CC(C)C)c2nc3ccccc3nc12 (stereo not shown),-67.8
19,Cc1ccc(COCCN2CCN(S(=O)(=O)c3ccccc3)CCC2=O)cc1,-0.87
20,CCOC(=O)c1csc(NC(=O)c2ccc(OCC)cc2)n1,-14.9
21,Cc1cc(C)cc(OCC(=O)NC2CCCc3ccccc32)c1 (stereo not shown),-1.2
22,COc1ccc(C(=O)CNc2ccccc2CO)cc1,22.8
23,COc1ccccc1N1CCN(C(=O)Nc2cccc(Cl)c2)CC1,-28.2
24,Cc1ccc(-n2c(SCC(=O)Nc3ccc(Cl)cc3)nc(O)cc2=O)cc1,9.08
25,CCCn1c(SCC(=O)/C(C#N)=C(\C)N)n[nH]c1=O,7.25
26,CCN1CCN(C(CNS(=O)(=O)c2ccc(OC)cc2)c2cccnc2)CC1 (stereo not shown),-45.4
27,O=C(NCC(c1ccco1)N1CCN(c2ccccc2)CC1)c1ccc2c(c1)OCO2 (stereo not shown),-5.86
28,COCc1ccc([C@@H]2C[C@H]3CN(Cc4cccnc4)C(=O)[C@]34CCCN24)o1,-3.38

row,SMILES,"hERG current change (%, negative = inhibition) at 10uM [%]"
1,Cc1ccc(OCC(=O)NCCN2CCN(C(=O)COc3ccc(C)cc3)CC2)cc1,-65.9
2,Cc1ccc(NC(=O)C(c2ccccc2)N2CCN(CC(=O)NC3CC3)CC2)cc1Cl (stereo not shown),-46.7
3,COC(=O)c1oc2ccc(Br)cc2c1NC(=O)CN1CCN(C)CC1,-62.3
4,O=C(NCCNc1ccc2ccccc2c1)c1cccn2c(=O)c3sccc3nc12,-6.94
5,O=C1CC[C@H](O)CCN1[C@H](CSc1ccccc1)Cc1ccccc1,-21.7
6,Cc1cc(C)nc(Nc2cccc(Cl)c2)n1.Cl,21.8
7,CCN(C(=O)CSc1nc2ccccc2c(=O)n1Cc1ccc(C)cc1)C1CCS(=O)(=O)C1 (stereo not shown),-71
8,CCN(CC)CCCN(Cc1cc2cc(OC)ccc2[nH]c1=O)C(=O)Nc1ccc(F)cc1,-69.9
9,COc1cccc(CN2CCN(Cc3ccc(C)o3)CC2CCO)c1 (stereo not shown),-21.2
10,C=CCNC1=C(Cl)C(=O)c2ccccc2C1=O,4.26
11,Cc1[nH]c2ccccc2c1C(=O)CN1CC(C)CC(C)C1 (stereo not shown),0.738
12,COCc1ccc(C(=O)N2CCCC(N(C)Cc3ccccc3)C2)s1 (stereo not shown),-8.86
13,CCOC(=O)c1c(CN2CCN(CCO)CC2)n(-c2ccccc2)c2cc(Br)c(O)cc12,-68.2
14,C/C(=N\OCc1ccc(C#N)cc1)c1ccc(S(=O)(=O)N(C)C)cc1,-52.7
15,COCCCn1c(C(=O)N2CCOCC2)cc2c(=O)n3cccc(C)c3nc21,-11.4
16,CC(C)NC(=O)c1ccc(CN2CCC(Cc3ccccc3)CC2)cc1,-37.2
17,COCCCNC(=O)CNC(=S)N(Cc1ccccc1)Cc1cccnc1,-9.77
18,C=CCn1cccc(C(=O)Nc2ccc(C)c(Cl)c2)c1=O,10
19,COc1cccc(C(=O)C2CCCN(C(=O)CCc3scnc3C)C2)c1 (stereo not shown),-12.7
20,CCNC(=S)NNC(=O)c1nn(C)c(C)c1Cl,19
21,O=C1N(Cc2cccnc2)C[C@@H]2C[C@@H](c3ccc4nsnc4c3)N3CCC[C@@]123,-11.3
22,COc1ccc(CSC(=N)N)cc1[N+](=O)[O-].Cl,-3.72
23,CCc1cccc(C)c1NC(=O)C1C2CCC(O2)C1C(=O)O (stereo not shown),18.8
24,CCOc1c2ccc(C(=O)NCCCCc3ccccc3)cc2nn1C,-14.5
25,C[C@H](NC(=O)C1CCN(S(=O)(=O)c2ccccc2)CC1)C(=O)NCc1cccc(C(F)(F)F)c1,-2.33
26,COc1cccc(NC(=O)N(Cc2cc3cc(C)cc(C)c3[nH]c2=O)CC2COCCO2)c1 (stereo not shown),4.85
27,CN1CCc2c(sc(NC(=O)C3CCCCC3)c2C(N)=O)C1.Cl,2.22
